In the library only some 3.5% were active in any assay of this set; here they are far more common.
BoNT F protease: BoNT F light chain protease inhibition | Multiplex microsphere protease cleavage assay, flow cytometry | inhibition, % at 10 µM | 0.22% of 360,000 active | AID 588497; in the data active = inhibition above about 35%, passing the limit was not always enough; inconclusive = no clear call, values can overlap the other calls; also: plate controls were buffer without enzyme for full effect and enzyme alone for no effect
Anthrax LF prot: inhibitors of Bacillus anthracis lethal factor protease. P15917. multiplex microsphere protease cleavage assay, LF. inhibition, % at 10 µM. 0.12% of 360,000 active; also: plate controls were buffer without enzyme for full effect and enzyme alone for no effect
Target sequence (P15917 whole entry, looked up): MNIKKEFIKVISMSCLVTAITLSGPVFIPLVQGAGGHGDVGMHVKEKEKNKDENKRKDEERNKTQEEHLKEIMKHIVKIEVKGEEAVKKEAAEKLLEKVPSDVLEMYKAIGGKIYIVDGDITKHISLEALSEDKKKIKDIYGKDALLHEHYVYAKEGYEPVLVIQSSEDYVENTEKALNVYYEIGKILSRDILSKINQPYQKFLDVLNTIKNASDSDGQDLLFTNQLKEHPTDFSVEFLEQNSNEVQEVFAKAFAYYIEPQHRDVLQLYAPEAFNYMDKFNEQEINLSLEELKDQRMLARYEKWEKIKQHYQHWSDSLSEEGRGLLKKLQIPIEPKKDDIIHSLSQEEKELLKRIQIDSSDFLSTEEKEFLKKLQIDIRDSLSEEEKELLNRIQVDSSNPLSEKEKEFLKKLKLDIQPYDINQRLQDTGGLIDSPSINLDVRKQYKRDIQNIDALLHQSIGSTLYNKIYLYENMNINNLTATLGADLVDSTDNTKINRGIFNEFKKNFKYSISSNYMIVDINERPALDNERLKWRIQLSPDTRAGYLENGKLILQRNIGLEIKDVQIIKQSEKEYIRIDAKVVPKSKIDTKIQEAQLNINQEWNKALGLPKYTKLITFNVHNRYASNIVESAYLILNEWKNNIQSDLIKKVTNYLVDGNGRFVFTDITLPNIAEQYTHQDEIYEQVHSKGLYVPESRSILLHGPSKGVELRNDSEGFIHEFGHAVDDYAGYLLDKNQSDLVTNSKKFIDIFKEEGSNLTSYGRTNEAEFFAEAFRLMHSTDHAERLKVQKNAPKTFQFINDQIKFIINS
BoNT-A LC inh2: BoNT A light chain protease inhibition | 0.17% of 360,000 active | multiplex microsphere protease substrate cleavage, flow cytometry | inhibition, % at 10 µM | AID 588499; also: plate controls were buffer without enzyme for full effect and enzyme alone for no effect
Autofluor counter: flagged as autofluorescent in microsphere protease counterscreen; fluorescence intensity (no concentration beside the values); compound autofluorescence counterscreen, microsphere flow cytometry; hits give high values; 3.1% of 360,000 active; in the data active = fluorescence intensity above about 16000; inconclusive = no clear call, values can overlap the other calls
Active calls of the source: *; ? = inconclusive. Rule as the data show it, unless noted: active = inhibition above about 30%; inconclusive = no clear call, values can overlap the other calls; inactive = below that.

SMILES	BoNT F protease	Anthrax LF prot	BoNT-A LC inh2	Autofluor counter
O=C1c2ccccc2C(=O)N1CCc1nc(-c2ccccn2)no1	5.3	-4.0	4.6	21427*
C=CCOC(=O)C1=C(C)NC(=S)NC1/C=C/c1ccccc1 (stereo not drawn)	-9.8	0.2	-4.6	18190*
CCOC(=O)c1c(C)c(C(=O)NC(C)COC)c(C)n1C (stereo not drawn)	-4.8	-3.2	?	17439*
COc1ccc2occ(C(=O)c3cccs3)c2c1	-5.9	-2.6	-1.9	24929*
CCN1C(=O)c2c(C)nc3ccccc3c2C1=O	0.2	-3.0	-1.0	20844*
CCOC(=O)C1(CCOc2ccccc2)CCN(Cc2ccc(F)c(OC)c2)CC1	40.3*	-18.1	0.3	4428
Clc1ccc(-c2nc3ccccn3c2CN2CCOCC2)cc1	-13.2	-4.3	-0.6	4388
N#Cc1ccsc1NC(=O)c1cccc(-n2cnnn2)c1	1.9	5.2	1.7	5144
O=c1n(S(=O)(=O)c2cccc3cccnc23)c2ccccc2n1S(=O)(=O)c1cccc2cccnc12	7.8	-0.6	6.7	20693*
CCOC(=S)N/C(=N\S(=O)(=O)c1ccccc1)c1ccccc1	0.7	-0.2	0.5	3245
O=C(NCCNC1CCC(c2ccccc2)CC1)c1cccs1 (stereo not drawn)	-2.3	-3.9	0.1	3239
CCOC(=O)C1=C(O)c2ccccc2C(=O)/C1=C\c1ccc(CC)cc1	3.3	-2.6	6.3	21598*
O=C(Nc1cccc(Cl)c1N1CCCC1)c1ccc([N+](=O)[O-])o1	-4.5	-2.8	0.0	3353
COc1ccc(CNC(=O)Nc2ccccc2)cc1	-6.2	-1.1	-0.7	4598
Cc1ccc(OCC(=O)N2CCN(c3nnc(-c4ccc(C)cc4)c4ccccc34)CC2)cc1	3.3	-1.9	2.0	22360*
C[C@H](CO)N1C[C@H](C)[C@@H](CN(C)S(=O)(=O)c2ccccc2)Oc2c(NC(=O)c3ccncc3)cccc2C1=O	1.3	-2.8	-0.1	3803
CCCc1ccc(OCc2ccc(C(=O)N3CCN(c4ccccn4)CC3)o2)c(OC)c1	-0.3	-2.8	?	23006*
COc1ccc(-n2c(CCc3ccccc3)nnc2SCC(=O)c2ccccc2)cc1	9.5	-2.5	-0.1	2037
COc1ccc(NC(=O)Nc2ccc(N(C)C)cc2)cc1	-23.6	-14.1	3.4	18854*
c1ccc(-c2nc(C3CCCCC3)no2)cc1	-37.5	-5.5	-0.2	3439
CC(C)C(NS(=O)(=O)c1ccccc1)C(=O)N1CCCC1 (stereo not drawn)	?	17.4	-3.7	4384
CCN(c1cccc(C)c1)S(=O)(=O)c1cc2[nH]c(=O)c(=O)[nH]c2cc1C	1.3	-3.2	-0.4	5989
CC1(C)SC[C@H](C(=O)Nc2cccc(Cl)c2)N1C=O	?	14.7	?	4435
Clc1ccc(OCc2nnc(SCc3nnc(-c4ccccc4)o3)o2)c(Cl)c1	-4.5	0.1	-1.8	17010*
CCN(CC)CCN(Cc1cc2ccc(C)cc2[nH]c1=O)C(=O)Nc1ccc(Cl)cc1	-2.1	2.3	-2.1	5266
SMILES	BoNT F protease	Anthrax LF prot	BoNT-A LC inh2	Autofluor counter
C=CCn1c(SCC(=O)c2ccc(NS(=O)(=O)c3ccccc3)cc2)nnc1-c1cccs1	0.3	-0.4	?	20128*
COC(=O)c1nnn(-c2ccccc2)c1N	-4.5	-12.1	0.9	8902
Cc1ccccc1-c1nc(S(=O)(=O)c2ccc(Br)cc2)c(NCc2cccnc2)o1	0.3	-3.2	1.3	20211*
O=P(Nc1ccccc1Cl)(c1ccccc1)c1nc2c(s1)CCCC2 (stereo not drawn)	-9.2	-1.5	-3.1	17289*
O=C(Nc1cccc2ccccc12)c1cnccn1	3.5	-8.9	1.5	2985
Cc1ccc(C(=O)Nc2c3c(nn2C(C)(C)C)CS(=O)(=O)C3)cc1C	-1.7	-0.7	-1.9	20652*
CC(C)(C)c1ccc(OCCOCCn2cnc3ccccc3c2=O)cc1	-3.9	1.1	-0.3	4574
COc1ccc(C)cc1NC(=O)c1cc2ccccc2o1	-4.0	-5.8	?	23609*
COc1ccc(CNC(=O)c2ccc(S(=O)(=O)N3CC(C)CC(C)C3)cc2)cc1OC (stereo not drawn)	9.4	-11.1	-0.3	3777
CCOc1cc(C(=O)NCc2ccccc2)ccc1OCC(=O)N1CCCCC1	-4.7	1.3	-0.4	2769
COc1ccc(OC)c(S(=O)(=O)NC2CCCCC2)c1	-2.4	-1.8	-1.5	22696*
COc1ccc(C(C)=O)cc1CN1C(=O)NC2(CCCCC2)C1=O	-6.1	-1.1	-0.7	2657
Cc1ccc(-c2cn3cccnc3n2)cc1NC(=O)c1ccc(Br)o1	-6.2	-5.0	-3.0	17184*
COc1ccc(OC)c(N/C=C2/CCCCC2=O)c1	-7.1	-2.1	-4.4	21967*
CCOC(=O)C(=Cc1ccc(-c2ccsc2C(=O)OC)o1)C(=O)OCC	1.3	0.1	0.6	22339*
Cc1noc(C)c1CSc1ccc(Br)cc1	-4.2	-3.9	0.9	10395
CCN(CC)S(=O)(=O)c1cccc(C(=O)NCCCn2ccnc2)c1	3.0	-6.9	0.4	3289
COC(=O)c1[nH]c2cc(OC)ccc2c1NC(=O)CCN1CCN(c2ccccc2)CC1	1.3	-2.2	0.4	23523*
CCCOc1ccc(-c2nc(C#N)c(NCC3CCCO3)o2)cc1 (stereo not drawn)	-4.4	-2.5	-4.7	24772*
COc1cccc(-n2nc(C(=O)N3CC(C)CC(C)C3)c3ccccc3c2=O)c1 (stereo not drawn)	8.4	-7.9	6.5	20358*
Cc1ccc(N(CC(=O)N2CCOCC2)S(C)(=O)=O)cc1C	1.1	1.2	?	20113*
CCOc1cc(NS(=O)(=O)c2ccc(NC(C)=O)cc2)c(OCC)cc1NC(=O)C(C)C	5.7	-7.8	3.2	20625*
CCC(CO)NC(=O)c1cc2c(s1)CCC2 (stereo not drawn)	-3.9	0.2	0.6	3242
CCC(=O)N(C)C[C@@H]1Oc2ncc(Br)cc2C(=O)N([C@H](C)CO)C[C@H]1C	-8.9	-3.9	-0.2	3936
CCOC(=O)/C(C#N)=C(\O)c1ccc(NC(=O)c2ccc([N+](=O)[O-])cc2)cc1	2.1	-0.9	-1.3	4542
SMILES	BoNT F protease	Anthrax LF prot	BoNT-A LC inh2	Autofluor counter
COc1ccc(OCCN2C(=O)c3ccccc3C2=O)cc1	3.9	-1.9	1.3	2165
COC(=O)c1ccccc1N=Nc1c(C)n[nH]c1C	?	8.6	?	3621
O=C(CSc1n[nH]c(-c2ccncc2)n1)NCCc1ccccc1	-5.6	1.3	0.0	2758
CC(=O)c1c(C)[nH]c(C(=O)CSc2nnc(C)s2)c1C	-3.3	-3.0	-0.2	4363
CCN(CC)Cc1c(O)ccc2occ(C(=O)c3ccccc3)c12	?	-3.0	2.9	3587
COc1ccc(CCNC(=O)CSc2nnc(CNC(=O)c3c(F)cccc3Cl)o2)cc1OC	-1.1	0.9	1.0	5648
CCOc1cc(C(=O)Nc2cnccn2)cc(OCC)c1OCC	-2.4	-1.4	-3.2	20443*
CCCCCCOc1cccc(N)c1	1.1	-4.4	2.1	22320*
COc1ccc(S(=O)(=O)Cc2ccc(C(=O)NCCCN(C)c3ccccc3)o2)cc1	-4.0	-3.5	?	22186*
O=C(Nc1ccc(Cl)cc1)OCc1cn(-c2ccccc2)nn1	-12.0	-3.4	-1.9	4515
CN(C)S(=O)(=O)N1CCN(S(=O)(=O)c2ccccc2)CC1	2.2	-7.1	0.5	20194*
